Test results published in PubChem BioAssay AID624263 (National Center for Advancing Translational Sciences (NCATS), 2012).
In all, about 410,000 compounds went through this assay and about 820 (0.2%) were called active. Roughly 2% stayed inconclusive and do not appear here. Calls follow the shape of the dose curve; as a rule, active = well fitted activation curve with a large enough effect; inconclusive = small, poorly fitted or top-dose-only effect; inactive = flat fitted curve, though single readings scatter; cell line not stated here. The entries come from a sample that favours actives as a whole.

Experiment: A Quantitative High throughput Screen to Identify Chemical Modulators of PINK1 Expression; also: nearly all actives have a fitted effect of over 65% in size; as to activation (PINK1 increase): % of control where 0% means no effect
Details: PINK1 immunofluorescence, high-content cytometry, 24 h; series mostly up to 76.6 µM; activation (PINK1 increase): at the top concentration
How it was run: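 Fluorescence from anti-PINK1 antibody, together with nuclear and cell stains, was scanned on a laser-scanning cytometer. Before staining, stable-line cells were incubated 24 hours with compounds at 5 concentrations; primary antibody 12 h at 10 degrees C.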
Potency is read from the fitted curve at half-maximal effect.

Activation (PINK1 increase), inactive:
CC(C)Oc1cc(F)ccc1-c1cc(C(=O)Nc2ccc(F)cc2)[nH]n1 1.71%
Cc1ccc2c(C)nc(N3CCCC(C(=O)NC(C)(C)CO)C3)nc2c1 (stereo not given) -0.708%
CC(=O)Nc1cc(C(=O)N2CCc3c(Cl)cccc3C2)cc2ncn(CCc3ccccn3)c12 -0.966%
CCC1CN(CCNC(=O)c2ccsc2)Cc2cc(OC)ccc2O1 (stereo not given) -0.839%
CCOc1ccc2c(c1)cc(CN(C(=O)CC)C1CCCCC1)c1nnnn12 -2.48%
O=C(Nc1ccc(N2CCN(C(=O)c3ccccc3)CC2)c(Cl)c1)c1cccnc1 -3.19%
O=C(CCc1ccccc1)Nc1ccc(NC(=O)C2CC2)nc1 -1.31%
C=COC(=O)N1CCN(/[N+]([O-])=N/Oc2ccc([N+](=O)[O-])cc2[N+](=O)[O-])CC1 1.32%
OC(COc1ccc(F)cc1Cl)CN1CCc2ccccc2C1 (stereo not given) 1.72%
O=C(c1cn(CC2CCCN(Cc3cc4ccccc4s3)C2)nn1)N1CCCC1 (stereo not given) -0.201%
CN1CCN(/[N+]([O-])=N/Oc2ccc([N+](=O)[O-])cc2[N+](=O)[O-])CC1 -0.224%
COc1cc(=O)n2c(c1C(=O)NC(C)c1ccco1)CCN(Cc1cc(C)cc(C)c1)CC2 (stereo not given) 0.333%
Cc1cc(C(=O)NCC2Cc3cccc(-c4cncnc4)c3O2)c(C)o1 (stereo not given) 0.573%
Nc1ccc(/C=C/c2ccnc3ccccc23)c([N+](=O)[O-])c1 13.3%
COc1ccccc1CNc1nc(-c2c(C)noc2C)nc2ccccc12 2.49%
COCCCNC(=O)/C(C#N)=C/c1c(N2CCCCCC2)nc2ccccn2c1=O 0.655%
CCC1(C2CCN(C(=O)c3cccc(F)c3F)CC2)NC(=O)N(CCc2scnc2C)C1=O (stereo not given) 0.188%
COc1ccccc1CNc1ncncc1-c1cccnc1 -0.566%
O=C(N/N=C/c1cccc2cccnc12)[C@H]1C[C@@H]1c1ccccc1 -0.0622%
COc1ccccc1C1CN(CCNC(=O)C2=CCCC2)Cc2ccccc2O1 (stereo not given) 2.63%
Cc1cccc(OCC(O)CN2CCN(S(=O)(=O)c3ccc(C)cc3C)CC2)c1 (stereo not given) 0.654%
COc1cc(=O)n2c(c1C(=O)NC(C)c1ccco1)CCN(C(=O)c1cn3ccc(C)cc3n1)CC2 (stereo not given) 0.949%

Potency, active:
O=C(Nc1ncc([N+](=O)[O-])s1)C1COc2ccccc2O1 (stereo not given) 44.7 µM
CN(C)c1ccc(/C=C/c2sc3ccccc3[n+]2C)cc1 44.7 µM
Cc1ccc(S(=O)(=O)NCCN2CCOCC2)cc1C 14.1 µM
